# High-throughput results as filed in PubChem.
# LMP1 NFkB inh – EBV LMP1-driven NF-kappaB luciferase reporter inhibitors, primary screen, cell-based, luminescence, single point | 350,000 compounds, 0.69% hits | AID 504558, 2011 | LMP1-induced NF-kappaB luciferase reporter cells | inhibition, % at 12.5 µM; in the data active = inhibition above about 41%; inconclusive = no clear call, values can overlap the other calls;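 also: 0% = neutral control wells and 100% = reference inhibitor control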
# Shn3 inh set2 – reduction of Shn3 3'UTR firefly luciferase signal, primary screen, Schnurri-3 inhibitor project, cell-based, Clone20 osteoblasts, set 2. Clone20 osteoblast Shn3 3'UTR firefly luciferase, 24 h. inhibition, % at 12.5 µM. 360,000 compounds, 0.52% hits. AID 588674, 2011;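 active = mean inhibition of at least 75% with every replicate also reaching 75%; inconclusive = mean inhibition at least 75% but some replicate below; inactive = mean inhibition below 75%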;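 also: 0% = median of neutral control wells and 100% = pilot-screen positive control compound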
# MITF TRPM1 inh – inhibitors of MITF-dependent TRPM1 promoter reporter, primary screen, cell-based, SK-MEL-5, single point, luciferase; inhibition, % at 12.5 µM; 330,000 compounds, 0.83% hits; SK-MEL-5 TRPM1 promoter luciferase, 24 h;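 active = mean inhibition across replicates of 60% or more, whatever share of single replicates reaches that level; inconclusive = some that reach 60%, reason not given; inactive = mean inhibition across replicates below 60%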
# LGR2 antag – inhibitors of bursicon-induced LGR2 CRE-luciferase signal, primary screen, cell-based, HEK293, CRE-luciferase reporter, bursicon stimulation; bursicon-stimulated, 4 h; inhibition, % at 9.99 µM; 380,000 compounds, 0.35% hits; AID 720647, 2013;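 active = drop in luminescence signal, shown as inhibition above about 50% in the replicate tests, limit read from the data, passing the limit was not always enough; inconclusive = probably only some replicates passing the limit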;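 also: agonist challenge used bursicon conditioned medium at about half maximal strength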
# PAX8 inh HTS – inhibitors of PAX8-driven TPO luciferase reporter, primary screen, RMG-I cells, single concentration; 360,000 compounds, 1.2% hits; AID 652154, 2013; SteadyGlo, 24 h; inhibition, % at 12.6 µM;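 active = mean replicate inhibition at least 60% with every replicate also reaching 60%; inconclusive = only one of the two criteria is met; inactive = mean below 60% and not all replicates reaching 60%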;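 also: luciferase light reporting Pax8 driven TPO promoter activity; plate controls were median of neutral control wells for no effect and mitoxantrone controls for full effect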
# EWS-Fli inh – EWS/Fli-driven NR0B1 reporter inhibitors, primary screen, A673 cells, NR0B1 luciferase, luminescence, MLPCN library | viability-normalised | inhibition, % at 12.6 µM | 350,000 compounds, 0.67% hits;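 active = mean inhibition of at least 50% after viability correction, with every replicate also passing that limit; inconclusive = mean reaches 50% but only one of two replicates passes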;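 also: firefly luciferase signal divided by Alamar Blue viability fluorescence both relative to DMSO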
# * marks the source's active call; other numbers are inactive results; u = inconclusive; x = no result given. Shown are actives, neighbours in structure and some others; about 2.2% of the full set was active somewhere.
SMILES,LMP1 NFkB inh,Shn3 inh set2,MITF TRPM1 inh,LGR2 antag,PAX8 inh HTS,EWS-Fli inh
COc1cc(-c2nc3ccccc3s2)ccc1O,-4,-65,-13,x,x,x
C[C@H](CO)N1C[C@H](C)[C@@H](CN(C)S(C)(=O)=O)Oc2ncc(C3=CCCCC3)cc2C1=O,x,x,x,26,x,-8
COCC(=O)N1C[C@H](C)[C@@H](OC)CN(C)C(=O)c2cc(NC(=O)Nc3cccc(F)c3)ccc2OC[C@@H]1C,x,x,x,-1,x,-2
COc1ccc(NC(=O)Nc2cccc3c2O[C@@H](CN(C)S(=O)(=O)c2cccs2)[C@H](C)CN([C@@H](C)CO)C3=O)cc1,x,x,x,11,x,-9
C/C=C/c1ccccc1[C@H]1[C@@H](C#N)N(C(=O)CN2CCOCC2)[C@H]1CO,x,x,x,21,x,-1
CN(C)C(=O)c1ccc(-c2ccc([C@@H]3[C@@H](CO)N4CCCCN(C(=O)C5CCCC5)C[C@H]34)cc2)cc1,x,x,x,x,-9,-4
CCS(=O)(=O)N1CC2(C1)[C@@H](c1ccccc1)[C@H](CO)N2C(=O)C1CCCC1,x,x,x,3,18,1
O=C(CSc1nc2ccccc2[nH]1)Nc1nc(-c2cccc(Br)c2)cs1,3,-9,0,u,-76,2
CCC[C@H](CN[C@@H](CNC)[C@H](C)O)NCCc1ccc(OC)cc1,-4,-17,-4,-1,-11,-7
O=C(C[C@@H]1C=C[C@@H](NC(=O)C2CC2)[C@@H](CO)O1)NCCc1cscn1,x,x,x,7,6,3
CC(=NNC(=S)Nc1cccc(C)c1)c1ccccn1,76*,93*,72*,20,78*,22
CN(Cc1ccco1)Cc1ccc(O)c2ncccc12,-2,-2,4,x,x,x
CCOC(=O)c1cccc(NC(=O)/C=C/c2ccc([N+](=O)[O-])cc2)c1,16,-10,13,6,7,60*
Cc1cc(N2CCOCC2)nc(NCc2ccccc2)n1,23,76,1,16,x,15
CO[C@@H]1CN(C)C(=O)c2cc(NC(=O)Nc3ccccc3F)ccc2OC[C@H](C)N(CC2CC2)C[C@H]1C,x,x,x,-7,12,7
COc1ccc(NC(=S)N(CCCN2CCOCC2)Cc2ccccn2)cc1,3,8,3,4,11,4
CO[C@@H]1CC[C@H]2CCN(C)C(=O)C[C@H](c3ccccc3)CN(C)C(=O)c3cccc(C#N)c3OC[C@H]1O2,x,x,x,0,-1,5
CO[C@@H]1CN(C)C(=O)c2ccc(NC(=O)c3ccccc3)cc2OC[C@H](C)NC[C@H]1C,x,x,x,9,-8,0
O=C(C[C@@H]1CC[C@@H](NC(=O)c2ccccc2)[C@H](CO)O1)Nc1ccc(-c2ccccc2)cc1,x,x,x,-4,-12,-14
c1ccc(CN2C3=NCCN3c3ccccc32)cc1,0,-30,-9,-2,4,x
COc1ccc2c3c(n(C)c2c1)[C@H](CO)N(S(=O)(=O)c1cn(C)cn1)CC31CCN(C)CC1,x,x,x,-10,x,-6
S=C1SCN(Cc2ccccc2)CN1Cc1ccccc1,33,-11,5,14,25,17
CO[C@@H]1CN(C)C(=O)c2ccc(NC(=O)Nc3cc(Cl)cc(Cl)c3)cc2OC[C@H](C)NC[C@@H]1C,x,x,x,13,7,7
COc1ccc(C2=C(C=C(C#N)C#N)C(c3ccccc3C)c3ccccc3O2)cc1OC (stereo unspecified),2,17,8,-16,65*,18
CS(=O)(=O)c1ccc(CNC(=O)C2(C(F)(F)F)CC(CCCO)CCCO2)cc1 (stereo unspecified),x,x,x,0,22,59*
SMILES,LMP1 NFkB inh,Shn3 inh set2,MITF TRPM1 inh,LGR2 antag,PAX8 inh HTS,EWS-Fli inh
Cn1c(CCN2CCN(c3ccccn3)CC2)nc2cc(NS(=O)(=O)c3ccc(Cl)cc3)ccc21,-1,15,10,14,90*,x
CS(=O)(=O)N1C[C@@H]2N[C@H](C1)[C@@H]2c1ccc(-c2ccccc2)cc1,x,x,x,30,76*,1
C[C@@H]1CCCCO[C@@H](CN(C)C(=O)Nc2ccc(C(F)(F)F)cc2)[C@H](C)CN([C@H](C)CO)C(=O)c2cc(NS(=O)(=O)c3ccccc3)ccc2O1,x,x,x,14,84*,23
O=C1c2ccccc2C(=O)c2c(/C=C/N3CCCCC3)ccnc21,-7,8,95*,12,53,-1
COc1ccccc1C1=NNC(=Nc2cccc(S(=O)(=O)N(C)C)c2)SC1,-2,37,1,8,84*,41
CCN1CCN(C2=C(NS(=O)(=O)c3ccc(NC(C)=O)cc3)C(=O)c3ccccc3C2=O)CC1,-5,-26,40,14,21,-4
COc1cc(-c2cnc3c(NC=O)cc(-c4ccc(S(C)(=O)=O)cc4)cn23)cc(OC)c1OC,x,6,x,-8,62*,42
Cc1ccc(NC(=O)C2=C(c3ccccc3)S(=O)(=O)CCS2(=O)=O)cc1,93*,96*,95*,38,116*,65*
C[C@@H]1CN([C@H](C)CO)S(=O)(=O)c2ccc(C#Cc3ccncc3)cc2O[C@H]1CN(C)C(=O)C1CCC1,x,x,x,5,x,-1
CCCCC(=NCCc1c(C)[nH]c2ccc(OC)cc12)C1=C(O)CC(c2ccccc2)CC1=O (stereo unspecified),17,20,25,27,54,55*
C[C@@H]1CCCCO[C@@H](CN(C)CC2CCCCC2)[C@@H](C)CN([C@@H](C)CO)C(=O)c2cc(NC(=O)Nc3ccc(C(F)(F)F)cc3)ccc2O1,x,x,x,x,100*,65*
CC1CCN(CCc2nc3cc(NC(=O)COc4ccc(Cl)cc4)ccc3n2C)CC1,20,11,23,2,75*,x
O=C(C=Cc1ccccn1)c1ccccc1,13,2,70*,u,x,13
Cc1nc(N2CCN(C(=O)c3ccco3)CC2)c2c3c(sc2n1)CC(C)CC3 (stereo unspecified),12,92*,6,-6,21,18
COc1ccc(-n2ncc3c(N(C)C4CCCCC4)ncnc32)cc1,52*,64,59,94*,-34,78*
Cc1ccc(C2(c3ccc(C)cc3)CC2C(=O)Nc2ccc([N+](=O)[O-])cc2O)cc1 (stereo unspecified),38,78,74*,x,x,x
CCC(C)Sc1ccc(-c2nc3ccc(C)cn3c2NCc2ccccc2)cc1OC (stereo unspecified),-9,45,-11,x,x,x
O=C(NCCC1CCCCN1S(=O)(=O)c1ccccc1)C(=O)NCc1ccncc1 (stereo unspecified),3,-4,11,-11,68*,4
C[C@@H]1CN([C@H](C)CO)C(=O)c2cc(NC(=O)NC3CCCCC3)ccc2O[C@@H](C)CCCCO[C@@H]1CN(C)Cc1ccc(Cl)c(Cl)c1,x,x,x,8,71*,10
